This is an account of results in PubChem BioAssay (EPA / NIEHS).

Read-out in assay [1]: Urokinase-type plasminogen activator receptor (uPAR), PLAUR (gene 5329)
The assay is described as follows: BSK_4H_uPAR: BioMAP Diversity Plus: 4H Assay for Urokinase-type plasminogen activator receptor (uPAR) Biomarker Activity (AID 2283030). The note with it: primary human endothelial cells (HUVEC); actives raise or lower the signal. The procedure, abridged: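 Cell-surface uPAR ELISA signal, measured 24 h after dosing human umbilical vein endothelial cells, was analyzed with bidirectional fitting relative to DMSO. Parallel SRB staining of total protein tracked overt cytotoxicity.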

Read-out in assay [2]: Vascular endothelial growth factor receptor 2 (Homo sapiens) (UniProt P35968)
Put plainly: BSK_4H_VEGFRII: BioMAP Diversity Plus: 4H Assay for Vascular endothelial growth factor receptor 2 (VEGFR2) Biomarker Activity (AID 2283031). The note with it: primary human endothelial cells (HUVEC); actives raise or lower the signal. The procedure, abridged:
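ELISA read-out of VEGFRII in primary human umbilical vein endothelium, taken 24 h after chemical treatment. Responses are expressed relative to DMSO, with bidirectional fitting.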

Read-out in assay [3]: Human Leukocyte Antigen - DR isotype (HLADR), HLA-DRA (gene 3122)
Put plainly: BSK_BE3C_HLADR: BioMAP Diversity Plus: BE3C Assay for Human Leukocyte Antigen - DR isotype (HLADR) Biomarker Activity (AID 2283032). The conditions noted are these: primary human bronchial epithelial cells; actives raise or lower the signal. The procedure, abridged:
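Human primary bronchial epithelial cells (BE3C system) exposed to compound for 24 hours; cell-surface HLA-DR measured by ELISA, fitted bidirectionally relative to DMSO. Total protein by SRB in parallel cultures tracked cytotoxicity.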

Read-out in assay [4]: Vascular cell adhesion molecule 1 (VCAM1), VCAM1 (gene 7412)
The assay is described as follows: BSK_4H_VCAM1: BioMAP Diversity Plus: 4H Assay for Vascular cell adhesion molecule 1 (VCAM1) Biomarker Activity (AID 2283033). The conditions noted are these: primary human endothelial cells (HUVEC); actives raise or lower the signal. The procedure, abridged:
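Primary human umbilical vein endothelial cells, 4H stimulation system, treated for 24 h; cell-surface VCAM-1 quantified by ELISA. Bidirectional fitting against DMSO; cytotoxicity tracked by SRB total-protein staining in parallel cultures.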

Read-out in assay [5]: Interferon-gamma inducible Protein 10 (IP10), CXCL10 (gene 3627)
The assay is described as follows: BSK_BE3C_IP10: BioMAP Diversity Plus: BE3C Assay for Interferon-gamma inducible Protein 10 (IP10) Biomarker Activity (AID 2283034). The note with it: primary human bronchial epithelial cells; actives raise or lower the signal. Summed up: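 Primary human bronchial epithelial cells, with IP-10 measured by ELISA 24 hours after chemical dosing. Bidirectional fit against DMSO; cytotoxicity checked by SRB total protein staining in parallel cultures.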

Read-out in assay [6]: Monokine induced gamma interferon (MIG), CXCL9 (gene 4283)
Put plainly: BSK_BE3C_MIG: BioMAP Diversity Plus: BE3C Assay for Monokine induced gamma interferon (MIG) Biomarker Activity (AID 2283035). The conditions noted are these: primary human bronchial epithelial cells; actives raise or lower the signal. The procedure, abridged: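 Primary human bronchial epithelial cells treated for 24 h; MIG levels measured by ELISA, fitted bidirectionally versus DMSO. Parallel SRB total-protein staining assessed cytotoxicity.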

Read-out in assay [7]: Transforming growth factor beta 1 (TGFb1), TGFB1 (gene 7040)
Put plainly: BSK_BE3C_TGFb1: BioMAP Diversity Plus: BE3C Assay for Transforming growth factor beta 1 (TGFb1) Biomarker Activity (AID 2283036). The conditions noted are these: primary human bronchial epithelial cells; actives raise or lower the signal. Summed up:
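Primary human bronchial epithelial cells dosed with chemical; TGF-b1 measured by ELISA 24 h after dosing. Bidirectional curve fitting against DMSO negative control; SRB total-protein staining in parallel cultures gauged cytotoxicity.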

Read-out in assay [8]: Plasminogen activator inhibitor-1 (PAI1), SERPINE1 (gene 5054)
Put plainly: BSK_BE3C_PAI1: BioMAP Diversity Plus: BE3C Assay for Plasminogen activator inhibitor-1 (PAI1) Biomarker Activity (AID 2283037). The conditions noted are these: primary human bronchial epithelial cells; actives raise or lower the signal. The procedure, abridged:
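Primary human bronchial epithelial cells (BE3C system) exposed 24 h; PAI-1 quantified by ELISA. Parallel sulforhodamine B staining of total protein flags cytotoxicity. Bidirectional fit versus DMSO.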

Read-out in assay [9]: urokinase plasminogen activator (uPA), PLAU (gene 5328)
Put plainly: BSK_BE3C_uPA: BioMAP Diversity Plus: BE3C Assay for urokinase plasminogen activator (uPA) Biomarker Activity (AID 2283038).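 As to outcome: uPA protein level quantified by ELISA in cell cultures; uPA read one day after compound addition.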 The conditions noted are these: primary human bronchial epithelial cells; actives raise or lower the signal. The procedure, abridged: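 Bronchial epithelial cells (human, primary); chemical 24 h; uPA by ELISA; bidirectional fit vs DMSO. SRB (0.1%, after 10% TCA fixation, 560 nm) in parallel cultures for cytotoxicity.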

Read-out in assay [10]: Urokinase-type plasminogen activator receptor (uPAR), PLAUR (gene 5329)
Put plainly: BSK_BE3C_uPAR: BioMAP Diversity Plus: BE3C Assay for Urokinase-type plasminogen activator receptor (uPAR) Biomarker Activity (AID 2283039).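 Also: cells exposed to compound for one day before measurement.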 The conditions noted are these: primary human bronchial epithelial cells; actives raise or lower the signal. The procedure, abridged:
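Primary human bronchial epithelial cells dosed for 24 h; uPAR quantified by ELISA with bidirectional fitting against DMSO. Overt cytotoxicity assessed in parallel cultures by SRB total-protein staining (0.1% SRB, 560 nm).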

Read-out in assay [11]: Interleukin-6 (IL6), IL6 (gene 3569)
Put plainly: BSK_CASM3C_IL6: BioMAP Diversity Plus: CASM3C Assay for Interleukin-6 (IL6) Biomarker Activity for (AID 2283040). The conditions noted are these: primary human coronary artery smooth muscle cells; actives raise or lower the signal.

Read-out in assay [12]: Tissue plasminogen activator (tPA), PLAT (gene 5327)
Put plainly: BSK_BE3C_tPA: BioMAP Diversity Plus: BE3C Assay for Tissue plasminogen activator (tPA) Biomarker Activity (AID 2283041).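 As to outcome: tPA level quantified by ELISA one day after compound addition.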 The conditions noted are these: primary human bronchial epithelial cells; actives raise or lower the signal. The procedure, abridged: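 Primary human bronchial epithelial cells in the BE3C system, exposed to compound for 24 h. tPA was quantified by ELISA; DMSO served as baseline, with gain or loss of signal fitted. Cytotoxicity checked in parallel cultures by SRB total-protein staining.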

Read-out in assay [13]: Interleukin-8 (IL8), CXCL8 (gene 3576)
Put plainly: BSK_CASM3C_IL8: BioMAP Diversity Plus: CASM3C Assay for Interleukin-8 (IL8) Biomarker Activity (AID 2283042).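 Also: IL-8 protein level quantified by ELISA.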 The conditions noted are these: primary human coronary artery smooth muscle cells; actives raise or lower the signal.

Read-out in assay [14]: Human Leukocyte Antigen - DR isotype (HLADR), HLA-DRA (gene 3122)
Put plainly: BSK_CASM3C_HLADR: BioMAP Diversity Plus: CASM3C Assay for Human Leukocyte Antigen - DR isotype (HLADR) Biomarker Activity (AID 2283043).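 Also: cell-surface HLA-DR protein level quantified by ELISA.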 The note with it: primary human coronary artery smooth muscle cells; actives raise or lower the signal.

Read-out in assay [15]: Macrophage colony-stimulating factor (MCSF), CSF1 (gene 1435)
The assay is described as follows: BSK_CASM3C_MCSF: BioMAP Diversity Plus: CASM3C Assay for Macrophage colony-stimulating factor (MCSF) Biomarker Activity (AID 2283044).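 Also: M-CSF protein amount quantified by ELISA after 24 h exposure.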 The conditions noted are these: primary human coronary artery smooth muscle cells; actives raise or lower the signal.

Read-out in assay [16]: Low-density lipoprotein receptor (LDLR), LDLR (gene 3949)
Put plainly: BSK_CASM3C_LDLR: BioMAP Diversity Plus: CASM3C Assay for Low-density lipoprotein receptor (LDLR) Biomarker Activity (AID 2283045).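 Also: LDLR protein level on the cell surface quantified by ELISA.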 The note with it: primary human coronary artery smooth muscle cells; actives raise or lower the signal.

Read-out in assay [17]: Monocyte Chemoattractant Protein-1 (MCP1), CCL2 (gene 6347)
The assay is described as follows: BSK_CASM3C_MCP1: BioMAP Diversity Plus: CASM3C Assay for Monocyte Chemoattractant Protein-1 (MCP1) Biomarker Activity (AID 2283046).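 Also: MCP-1 level quantified by ELISA 24 h after dosing.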 The note with it: primary human coronary artery smooth muscle cells; actives raise or lower the signal.

A short description of assay [18]: BSK_CASM3C_Proliferation: Cell Proliferation Assessment in the BioMAP Diversity Plus: CASM3C Assay (AID 2283047).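 Also: sulforhodamine B total protein stain as relative cell number at 560 nm; sub-confluent cells exposed 48 h before staining; fitted both ways against DMSO so gain or loss of cell number.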 The conditions noted are these: primary human coronary artery smooth muscle cells.
Read-out in assay [19]: Monokine induced gamma interferon (MIG), CXCL9 (gene 4283)
Put plainly: BSK_CASM3C_MIG: BioMAP Diversity Plus: CASM3C Assay for Monokine induced gamma interferon (MIG) Biomarker Activity (AID 2283048). The conditions noted are these: primary human coronary artery smooth muscle cells; actives raise or lower the signal.

Read-out in assay [20]: serum amyloid A (SAA), SAA1 (gene 6288)
Put plainly: BSK_CASM3C_SAA: BioMAP Diversity Plus: CASM3C Assay for serum amyloid A (SAA) Biomarker Activity (AID 2283049).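 Also: SAA protein level quantified by ELISA.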 The note with it: primary human coronary artery smooth muscle cells; actives raise or lower the signal.

Calls of active or inactive are those of the source. The calls were made as follows: active = hit-call score of the fitted dose curve at least 0.9, where 1 is the maximum; inactive = score below 0.9.

As usually defined, the AC50 is the concentration giving half of the maximal activity seen. On to `CCCCCCCCCCCC(C)=O`, for which the outcome in [1], in [2], in [3], in assay [6], in [7] and in assay [8] was inactive. In addition, the result in [9], in assay [10], in [11], in [12], in assay [13] and in assay [14] was inactive. Besides, the result in [16], in assay [19] and in assay [20] was inactive. Further, the AC50 was 29.6 µM (active) in [4]; 20 µM (active) in assay [5]; 35.9 µM (active) in [15]; 36.8 µM (active) in assay [17]; 20 µM (active) in assay [18].
`C=CCCCCCCCCC=O`: the result in [1], in [2], in assay [3], in assay [4], in assay [5] and in assay [6] was inactive. Moreover, the result in assay [7], in assay [8], in assay [9], in assay [10], in [11] and in assay [12] was inactive. For the same molecule, the result in assay [13], in assay [14], in assay [15], in [16], in assay [17] and in [18] was inactive. Also, the result in [19] and in assay [20] was inactive.
Turning to `C=CC(=O)NCOCCCC`, the result in assay [1], in assay [2], in [4], in assay [5], in [6] and in [7] was inactive. The outcome in assay [8], in [9], in assay [10], in assay [11], in [12] and in [13] was inactive. Besides, the outcome in assay [14], in [15], in assay [16], in [17], in [18] and in assay [19] was inactive. Also, in assay [20], the result was inactive.
As to `Clc1cc(Cl)c(Cl)c(Cl)c1Cl`, the result in assay [1], in [2], in [5], in [6], in [7] and in [8] was inactive. For the same molecule, the result in assay [9], in assay [10], in assay [11], in assay [12], in [13] and in [14] was inactive. The outcome in [15], in assay [16], in assay [17], in assay [18], in assay [19] and in assay [20] was inactive. For the same molecule, the AC50 in assay [4] is 20 µM (active).
Take `CC=C(C)C=CC=C(C)C`: the result in assay [1], in assay [2], in assay [4], in assay [5], in [6] and in assay [7] was inactive. In addition, the result in [8], in assay [10], in assay [11], in [13], in assay [16] and in [17] was inactive. In addition, the result in assay [19] and in [20] was inactive. For the same molecule, the AC50 in [9] was 0.0546 µM (active); in [12], 3.97 µM (active); in assay [14], 3.97 µM (active); in assay [15], 0.46 µM (active); in assay [18] it was 24 µM (active).
For `CCC1(C)C(=O)N(Cl)C(=O)N1Cl` (stereo not given), the outcome in assay [1], in assay [2], in assay [4], in [5], in [6] and in [7] was inactive. Also, the outcome in assay [8], in assay [9], in assay [10], in assay [11], in assay [12] and in [13] was inactive. In addition, the outcome in [14], in assay [15], in assay [16], in assay [17], in [18] and in [19] was inactive. The result in [20] was inactive.
For the molecule `CC(C)CCCCCOC(=O)CS`, the outcome in assay [1], in [2], in [4], in assay [5], in [6] and in assay [7] was inactive. Moreover, the outcome in assay [8], in assay [9], in assay [10], in [11], in [12] and in assay [13] was inactive. Also, the outcome in [14], in assay [15], in [16], in assay [17], in assay [18] and in assay [19] was inactive. The result in assay [20] was inactive.
